This excerpt belongs to a sample that is enriched for hits.
Glioma ERSR ind: inducers of ER stress response in human glioma cells; U87-MG GRP78 promoter luciferase reporter, 16 h; Potency, µM, actives largely listed as activators; hit rate 0.02% among 420,000; also: series mostly up to about 76 µM; nearly all actives have a fitted effect of over 35% in size
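Stably transfected U87-MG human glioma cells carrying a GRP78-based luminescent sensor were seeded at 1000 cells/well, pin-dosed with compounds and incubated 16 h. Luciferase reagent was then added, and end-point luminescence was read after 10 min at room temperature.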
ALOX12 inh: blocks human arachidonate 12S-lipoxygenase | P18054 | purified 12hLO, xylenol orange hydroperoxide absorbance | Potency, µM (highest dose often 108 µM), hits mostly inhibitors | hit rate 1.1% among 580,000 | AID 1671190
Target sequence (P18054 whole entry, looked up): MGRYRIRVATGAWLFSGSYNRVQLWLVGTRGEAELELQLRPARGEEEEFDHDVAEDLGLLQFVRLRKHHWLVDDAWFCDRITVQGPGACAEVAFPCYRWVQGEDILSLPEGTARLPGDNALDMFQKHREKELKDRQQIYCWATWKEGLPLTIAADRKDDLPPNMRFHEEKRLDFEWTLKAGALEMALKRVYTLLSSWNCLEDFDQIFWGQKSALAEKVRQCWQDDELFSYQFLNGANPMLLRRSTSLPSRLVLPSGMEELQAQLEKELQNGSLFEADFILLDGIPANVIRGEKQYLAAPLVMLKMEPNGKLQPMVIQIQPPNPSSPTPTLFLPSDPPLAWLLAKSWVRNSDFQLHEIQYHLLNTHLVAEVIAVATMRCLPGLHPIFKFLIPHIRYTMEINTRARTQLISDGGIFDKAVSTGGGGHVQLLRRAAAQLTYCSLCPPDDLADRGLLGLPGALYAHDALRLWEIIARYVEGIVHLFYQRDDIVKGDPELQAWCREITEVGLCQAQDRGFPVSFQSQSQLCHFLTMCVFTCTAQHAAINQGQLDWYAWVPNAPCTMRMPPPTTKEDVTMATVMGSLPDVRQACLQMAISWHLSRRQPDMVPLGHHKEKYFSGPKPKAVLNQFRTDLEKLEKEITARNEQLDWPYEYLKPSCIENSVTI
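Purified human 12hLO at 150 nM in 25 mM Hepes, 0.01% Triton X-100, pH 7.0, preincubated 15 min at room temperature with compound. Reaction started with 40 uM arachidonic acid, 30 min at room temperature. Hydroperoxide measured by Fe-xylenol orange, 573/405 nm absorbance ratio.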
VDR inhibitor: blocks the human vitamin D receptor | P11473 | hit rate 0.93% among 400,000 | Potency, µM, most hits filed as inhibitors | VDR-SRC2-3 peptide fluorescence polarization, 2 h
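Compounds are added to VDR with labelled SRC2-3 coactivator peptide and held 2 h at room temperature. Inhibition of the VDR–peptide interaction is then read as a change in fluorescence polarization.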
G9a block: blocks human histone lysine methyltransferase G9a | hit rate 8.8% among 350,000 | AID 504332 | G9a H3K9 monomethylation, AlphaScreen, 2 h | Q96KQ7 | Potency, µM (doses to about 102 µM), hits mostly inhibitors; also: nearly all actives have a fitted effect of over 75% in size
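G9a (20 nM) preincubated 15 min RT with compounds, then 500 nM biotinylated H3K9 peptide and 20 uM SAM added; 2 h RT reaction. Monomethyl-H3K9 product detected by AlphaScreen with anti-H3K9me1 antibody, streptavidin donor and anti-rabbit IgG acceptor beads.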
Sfp inh: blocks B. subtilis Sfp PPTase activity | Q9F4F7 | hit rate 3.5% among 310,000 | Potency, µM, actives largely listed as inhibitors | AID 1490 | Biochemical Sfp PPTase activity, qHTS;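 also: the enzyme is Sfp with the accession as filed and its product quenches rhodamine fluorescence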
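Compounds were incubated with enzyme (final 15 nM) for 15 min at room temperature before substrate addition started the reaction. Fluorescence at 525 nm excitation, 598 nm emission was recorded immediately and after 30 minutes.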
A number is an active result; n = inactive; u = inconclusive; x = no result given; [ ] = remark or other dose. Calls follow the shape of the dose curve; as a rule, active = well fitted curve in the direction sought with a large enough effect; inconclusive = small, poorly fitted or top-dose-only effect, or another doubt; inactive = no such curve, though single readings can be large; an effect the other way counts as inactive or inconclusive.

SMILES | Glioma ERSR ind | ALOX12 inh | VDR inhibitor | G9a block | Sfp inh
COc1ccc2cc(C(c3nnnn3Cc3ccc(F)cc3)N3CCCCCC3)c(=O)[nH]c2c1 (configuration not stated) | n | u | n | u | 17.8µM
O=C(/C(=C/c1ccccc1)n1cncn1)c1ccc(Cl)cc1Cl | n | u | 20µM | n | n
O=C(O)CCCCCCCCCC(=O)O | x | n | x | x | x
CCc1nc2c(sc3nc4c(cc32)COC(C)(C)C4)c(=O)n1Cc1ccco1 | n | u | u | u | 3.5µM
C=CCc1ccccc1OCC(O)CN1CCN(c2ccc(OC)cc2)CC1 (configuration not stated) | n | n | n | u | n
O=C(CSc1nc2c(cnn2-c2ccc(F)cc2)c(=O)[nH]1)N1N=C(c2cccs2)CC1c1ccc(F)cc1 (configuration not stated) | x | n | x | 32µM | n
COC(=O)C(C)Oc1ccc2c(=O)c(-c3ccccc3)c(C(F)(F)F)oc2c1 (configuration not stated) | x | n | x | x | x
COc1ccc(-c2noc(CC3CCN(C(=O)C4(c5ccc(OC)cc5)CC4)CC3)n2)cc1 | x | n | x | x | x
CCOC(=O)C1=C(C)OC(N)=C(C#N)C1c1cc2cc(C)ccc2nc1N1CCCCC1 (configuration not stated) | n | u | n | 10µM | n
S=c1[nH]nc(-c2cccc(Cl)c2)n1Cc1ccccc1 | n | u | n | u | n
O=C1CC2(CCN(Cc3ccsc3)CC2)Oc2ccccc21 | x | n | x | x | x
Cc1nnc(NC(=O)c2cccc(S(=O)(=O)N3CC(c4ccccc4)CC3=O)c2)s1 (configuration not stated) | n | n | n | 50µM | n
Oc1ccc(C(=S)N2CCCCCC2)cc1 | n | n | n | 31.6µM | 56.2µM
CCCc1nc2ccc(C)cn2c1Cc1ccsc1 | n | n | x | x | x
N#Cc1c(-c2ccccc2)cc(-c2ccccc2)nc1SCCS(=O)Cc1ccccc1 (configuration not stated) | x | n | x | x | x
COc1ccccc1N1CCN(CCCCOc2ccc(C)cc2C)CC1 | n | u | n | 7.1µM | u
O=C1C2C3C=CC(CC3)C2C(=O)N1/N=C/c1c(O)ccc2ccccc12 (configuration not stated) | n | n | n | 25µM | n
CN=c1scc(-c2cccs2)n1/N=C/c1ccc(O)c(O)c1O | n | u | u | 7.9µM | 11µM
CC1CCCCC1NC(=O)CCCCCn1c(=S)[nH]c2ccsc2c1=O (configuration not stated) | n | n | n | 28µM | n
CCC(C)c1ccc(OCC(=O)Nc2ccc(OC)cc2)c(-n2cnnc2)c1 (configuration not stated) | x | n | x | x | x
COC(=O)NC(c1ccccc1)c1ccccc1 | x | n | x | x | x
CCc1nc2ccccc2c(C(=O)OCC(=O)NC2(C#N)CCCC2)c1C | x | n | x | x | x
N#Cc1ccc(-c2ccc(C3Nc4ccccc4C(=O)N3O)o2)cc1 (configuration not stated) | n | u | u | n[0.501 µM] | x
Cc1ccc(OCCN2C(=O)S/C(=C\c3ccc(C)o3)C2=O)cc1 | n | u | u | 31.6µM | 17.8µM
COc1ccc(Nc2oc(COc3ccc(OC)cc3)nc2C#N)cc1 | n | u | n | 11.2µM | n
SMILES | Glioma ERSR ind | ALOX12 inh | VDR inhibitor | G9a block | Sfp inh
O=C(O)c1ccc(NC(=S)NC(=O)C(c2ccccc2)c2ccccc2)cc1 | n | u | n | n | n
CCOc1ccc(CC(=O)N2CCC3(CC2)N=C(c2ccc(C)cc2)NO3)cc1 | x | n | x | x | x
Cc1ccc(O)c(C(=O)/C=C/c2ccccc2Cl)c1 | x | n | x | x | x
COc1ccccc1-c1[nH]nc2ncc(C(=O)NCC3CCOCC3)nc12 | x | n | x | x | x
CC(C)OCCCN1CN(S(=O)(=O)c2ccccc2)c2nc3ccccc3nc21 | n | u | n | 32µM | n
CCOC(=O)C1C(=O)NC(SCC(N)=O)=C(C#N)C1c1ccccc1OCC (configuration not stated) | n | n | n | 20µM | 16µM
Cc1occc1C(=O)Nc1sc2c(c1C(N)=O)CCCCC2 | n | n | n | 13µM | 25µM
COC(=O)[C@@H]1Cc2c([nH]c3ccccc23)[C@H]2C[C@H](NCCCn3ccnc3)C[C@@H](c3ccccc3F)N21 | x | n | x | x | x
Cc1ccc2cc(C(c3nnnn3C(C)(C)C)N3CCCCCC3)c(=O)[nH]c2c1 (configuration not stated) | n | x | n | 7.9µM | u
CCN(CC)S(=O)(=O)c1ccc(N2CCOCC2)c(NS(=O)(=O)c2cccs2)c1 | n | n | n | n[2.33 µM] | x
N#Cc1cccc(-c2cc(-n3ccnc3)ncn2)c1 | n | u | u | x | n
CCOC(=O)c1c[nH]c2c(Cl)ccc(Cl)c2c1=O | n | n | n | n | n
O=C(Nc1ccccc1)N1CCN(c2cnccn2)CC1 | x | n | x | x | x
O=C(CCc1ccnc(N2CCOCC2)c1)NCCN1CCc2ccccc2C1 | x | n | x | x | x
CCSc1ccccc1C(=O)NCc1ccco1 | n | n | n | 10µM | n
COc1cc(NC(=S)NC2CC(C)(C)NC(C)(C)C2)c(OC)cc1Cl | n | n | n | 50µM | n
COc1cc(/C=C/C(=O)O)cc(S(=O)(=O)N2CCc3ccccc3C2)c1OC | n | n | n | 89µM | n
CC(C)CCNC(=O)NC(=O)CSc1ccc(S(=O)(=O)N2CCOCC2)cn1 | n | u | n | 1.6µM | x
COc1ccc(/C=N/NC(=S)Nc2ccccc2)cc1 | n | 50µM | n | n[12.7 µM] | n
Cc1ccc(NC(=O)CSc2ccccc2)cc1S(=O)(=O)N1CCCCC1 | n | n | n | n[12.7 µM] | x
O=C(O)CCCCCNC(=O)C(=O)C1C(=O)Nc2ccccc21 (configuration not stated) | n | n | n | 25µM | n
O=C(NNc1cccc(Cl)n1)Nc1ccccc1 | n | n | n | x | n
O=C(c1ccco1)N1CCN(C(=O)c2ccc(-c3ccc([N+](=O)[O-])cc3)o2)CC1 | n | u | n | x | x
CN=c1scc(C)n1/N=C/c1ccc(O)c(O)c1O | n | n | n | u | 25µM
Cc1ccc(CN2CCN(Cc3ccco3)CC2)cc1 | n | n | n | 7.9µM | u
SMILES | Glioma ERSR ind | ALOX12 inh | VDR inhibitor | G9a block | Sfp inh
CCN1CCN(Cc2ccc(NC(=O)c3ccc(C)c(NC(=O)c4cc(-c5ccc(Br)cc5)n[nH]4)c3)cc2C(F)(F)F)CC1 | n | u | n | u | 79.4µM
CCOc1ccccc1/C=C\c1nc(O)c([N+](=O)[O-])c(=O)[nH]1 | n | u | u | n | n
CCCCNC(=S)Nc1ccc(C)cc1 | x | n | x | x | x
COc1ccc2nc(N3CCCCC3)c(/C=C3\SC(=S)NC3=O)cc2c1 | n | n | n | 11.2µM | n
CN(C)CCNCCCOc1ccccc1-c1ccccc1 | x | x | x | 8.9µM | 50µM
Cc1ccc(S(=O)(=O)N(C)/N=C/C=C/c2ccccc2)cc1 | n | n | n | 35µM | n

Screening results: PubChem, National Center for Advancing Translational Sciences (NCATS)
